# Laboratory results as given in PubChem BioAssay (NCATS).
# Inconclusive results are not listed. Entries that show only a call come without a potency. Unmarked numbers belong to inactive results. Active and inactive are the calls of the source. Calls come from the whole dose curve; as a rule, active = well fitted inhibition curve with a large enough effect; inconclusive = small, poorly fitted or top-dose-only effect; inactive = flat fitted curve, though single readings scatter. Where a SMILES comes first, the peptide text is derived from it. [ ]: non-standard residue; d: D form. pGlu = O=C1CC[C@@H](C(=O)O)N1; Thz = O=C(O)[C@@H]1CSCN1
# Tests used:
# [1] = qHTS profiling for inhibitors of Plasmodium falciparum proliferation (AID 504749); note: nearly all actives have a fitted effect of over 60% in size; conditions: P. falciparum in erythrocytes, SYBR Green DNA, 72 h
# In short: (§1)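 SYBR Green fluorescence of parasite DNA, read after lysis and overnight dark incubation, measured growth over 72 h in erythrocyte culture at 0.3% parasitemia and 2.5% hematocrit. Data normalised to DMSO and 0.29 uM artemisinin, with plate-drift correction.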
# [2] = tested on: 3D7; assay: as above; conditions: P. falciparum in erythrocytes, SYBR Green DNA, 72 h; series mostly up to 28.7 µM
# In short: as §1
# [3] = tested on: 7G8; assay: as above; conditions: P. falciparum in erythrocytes, SYBR Green DNA, 72 h; series mostly up to 28.7 µM
# In short: as §1
# [4] = tested on: AA1029; assay: as above; conditions: P. falciparum in erythrocytes, SYBR Green DNA, 72 h; series mostly up to 28.7 µM
# In short: as §1
# [5] = tested on: AS120; assay: as above; conditions: P. falciparum in erythrocytes, SYBR Green DNA, 72 h; series mostly up to 28.7 µM
# In short: as §1
# [6] = tested on: ATS189; assay: as above; conditions: P. falciparum in erythrocytes, SYBR Green DNA, 72 h; series mostly up to 28.7 µM
# In short: as §1
# [7] = tested on: ATS95; assay: as above; conditions: P. falciparum in erythrocytes, SYBR Green DNA, 72 h; series mostly up to 28.7 µM
# In short: as §1
# [8] = tested on: C2A; assay: as above; conditions: P. falciparum in erythrocytes, SYBR Green DNA, 72 h; series mostly up to 28.7 µM
# In short: as §1
# [9] = tested on: CP185; assay: as above; conditions: P. falciparum in erythrocytes, SYBR Green DNA, 72 h; series mostly up to 28.7 µM
# In short: as §1
# [10] = tested on: CP191; assay: as above; conditions: P. falciparum in erythrocytes, SYBR Green DNA, 72 h; series mostly up to 28.7 µM
# In short: as §1
# [11] = tested on: CP192; assay: as above; conditions: P. falciparum in erythrocytes, SYBR Green DNA, 72 h; series mostly up to 28.7 µM
# In short: as §1
# [12] = tested on: CP194; assay: as above; conditions: P. falciparum in erythrocytes, SYBR Green DNA, 72 h; series mostly up to 28.7 µM
# In short: as §1
# [13] = tested on: CP201; assay: as above; conditions: P. falciparum in erythrocytes, SYBR Green DNA, 72 h; series mostly up to 28.7 µM
# In short: as §1
# [14] = tested on: CP203; assay: as above; conditions: P. falciparum in erythrocytes, SYBR Green DNA, 72 h; series mostly up to 28.7 µM
# In short: as §1
# [15] = tested on: CP211; assay: as above; conditions: P. falciparum in erythrocytes, SYBR Green DNA, 72 h; series mostly up to 28.7 µM
# In short: as §1
# [16] = tested on: CP215; assay: as above; conditions: P. falciparum in erythrocytes, SYBR Green DNA, 72 h; series mostly up to 28.7 µM
# In short: as §1
# [17] = tested on: CP217; assay: as above; conditions: P. falciparum in erythrocytes, SYBR Green DNA, 72 h; series mostly up to 28.7 µM
# In short: as §1
# [18] = tested on: CP237; assay: as above; conditions: P. falciparum in erythrocytes, SYBR Green DNA, 72 h; series mostly up to 28.7 µM
# In short: as §1
# [19] = tested on: CP238; assay: as above; conditions: P. falciparum in erythrocytes, SYBR Green DNA, 72 h; series mostly up to 28.7 µM
# In short: as §1
# [20] = tested on: CP247; assay: as above; conditions: P. falciparum in erythrocytes, SYBR Green DNA, 72 h; series mostly up to 28.7 µM
# In short: as §1
# [21] = at 28.7 µM (top of the series), parasite line A
# [22] = at 28.7 µM (top of the series), parasite line B
# Potency is the fitted concentration of half-maximal effect.
smiles,measurement,setting,value
COc1cc2c3cc1Oc1cc(ccc1O)C[C@@H]1c4c(cc(OC)c(O)c4Oc4ccc(cc4)C[C@@H]3N(C)CC2)CC[N+]1(C)C,"activity, negative = inhibition",[1]; [21],5.03%
same,"activity, negative = inhibition",[1]; [22],8.98%
same,Potency,[2],inactive
same,Potency,[3],inactive
same,Potency,[4],inactive
same,Potency,[5],inactive
same,Potency,[6],inactive
same,Potency,[7],inactive
same,Potency,[8],inactive
same,Potency,[9],inactive
same,Potency,[10],inactive
same,Potency,[11],inactive
same,Potency,[12],inactive
same,Potency,[13],inactive
same,Potency,[14],inactive
same,Potency,[15],inactive
same,Potency,[16],inactive
same,Potency,[17],inactive
same,Potency,[18],inactive
same,Potency,[19],inactive
same,Potency,[20],inactive
COc1ccc(-c2cc(=S)ss2)cc1,"activity, negative = inhibition",[1]; [21],-10.3%
same,"activity, negative = inhibition",[1]; [22],-12.9%
same,Potency,[2],inactive
same,Potency,[3],12.6 µM (active)
same,Potency,[4],inactive
same,Potency,[5],inactive
same,Potency,[6],inactive
same,Potency,[7],inactive
same,Potency,[8],inactive
same,Potency,[9],inactive
same,Potency,[10],inactive
same,Potency,[11],inactive
same,Potency,[12],inactive
same,Potency,[13],inactive
same,Potency,[15],inactive
same,Potency,[16],inactive
same,Potency,[17],inactive
same,Potency,[18],inactive
same,Potency,[19],inactive
same,Potency,[20],inactive
CCCCCCOc1ccccc1C(N)=O,"activity, negative = inhibition",[1]; [21],-23.7%
same,"activity, negative = inhibition",[1]; [22],1.07%
same,Potency,[2],inactive
same,Potency,[3],inactive
same,Potency,[4],inactive
same,Potency,[5],inactive
same,Potency,[6],inactive
same,Potency,[7],inactive
same,Potency,[8],inactive
same,Potency,[9],inactive
same,Potency,[10],inactive
same,Potency,[11],inactive
same,Potency,[12],inactive
same,Potency,[13],inactive
same,Potency,[15],inactive
same,Potency,[16],inactive
same,Potency,[17],inactive
same,Potency,[18],inactive
same,Potency,[19],inactive
same,Potency,[20],inactive
COc1cc(CNC(=O)CCCC/C=C/C(C)C)ccc1O,"activity, negative = inhibition",[1]; [21],-2.8%
same,"activity, negative = inhibition",[1]; [22],8.8%
same,Potency,[2],inactive
same,Potency,[3],inactive
same,Potency,[4],inactive
same,Potency,[5],inactive
same,Potency,[6],inactive
same,Potency,[7],inactive
same,Potency,[8],inactive
same,Potency,[9],inactive
same,Potency,[10],inactive
same,Potency,[11],inactive
same,Potency,[12],inactive
same,Potency,[13],inactive
same,Potency,[15],inactive
same,Potency,[16],inactive
same,Potency,[17],inactive
same,Potency,[18],inactive
same,Potency,[19],inactive
same,Potency,[20],inactive
CC1(C)S[C@@H]2[C@H](NC(=O)[C@H](NC(=O)N3CCN(S(C)(=O)=O)C3=O)c3ccccc3)C(=O)N2[C@H]1C(=O)O,"activity, negative = inhibition",[1]; [21],-8.81%
same,"activity, negative = inhibition",[1]; [22],-7.98%
same,Potency,[2],inactive
same,Potency,[3],inactive
same,Potency,[4],inactive
same,Potency,[5],inactive
same,Potency,[6],inactive
same,Potency,[7],inactive
same,Potency,[8],inactive
same,Potency,[9],inactive
same,Potency,[10],inactive
same,Potency,[11],inactive
same,Potency,[12],inactive
same,Potency,[13],inactive
same,Potency,[15],inactive
same,Potency,[16],inactive
same,Potency,[17],inactive
same,Potency,[18],inactive
same,Potency,[19],inactive
same,Potency,[20],inactive
C=CCCCCCCCCC(=O)O,"activity, negative = inhibition",[1]; [21],5.45%
same,"activity, negative = inhibition",[1]; [22],15%
same,Potency,[2],inactive
same,Potency,[3],inactive
same,Potency,[4],inactive
same,Potency,[5],inactive
same,Potency,[6],inactive
same,Potency,[7],inactive
same,Potency,[8],inactive
same,Potency,[9],inactive
same,Potency,[10],inactive
same,Potency,[11],inactive
same,Potency,[12],inactive
same,Potency,[13],inactive
same,Potency,[15],inactive
same,Potency,[16],inactive
same,Potency,[17],inactive
same,Potency,[18],inactive
same,Potency,[19],inactive
same,Potency,[20],inactive
Cc1ccc(O)c(-n2nc3ccccc3n2)c1,"activity, negative = inhibition",[1]; [21],4.17%
same,"activity, negative = inhibition",[1]; [22],15.3%
same,Potency,[2],inactive
same,Potency,[3],inactive
same,Potency,[4],inactive
same,Potency,[5],inactive
same,Potency,[6],inactive
same,Potency,[7],inactive
same,Potency,[8],inactive
same,Potency,[9],inactive
same,Potency,[10],inactive
same,Potency,[11],inactive
same,Potency,[12],inactive
same,Potency,[13],inactive
same,Potency,[14],inactive
same,Potency,[15],inactive
same,Potency,[16],inactive
same,Potency,[17],inactive
same,Potency,[18],inactive
same,Potency,[19],inactive
same,Potency,[20],inactive
CCCCCC[C@@H](O)C/C=C\CCCCCCCC(=O)O,"activity, negative = inhibition",[1]; [21],-10.4%
same,"activity, negative = inhibition",[1]; [22],-8.48%
same,Potency,[2],inactive
same,Potency,[3],inactive
same,Potency,[4],inactive
same,Potency,[5],inactive
same,Potency,[6],inactive
same,Potency,[7],inactive
same,Potency,[8],inactive
same,Potency,[9],inactive
same,Potency,[10],inactive
same,Potency,[11],inactive
same,Potency,[12],inactive
same,Potency,[13],inactive
same,Potency,[14],inactive
same,Potency,[15],inactive
same,Potency,[16],inactive
same,Potency,[17],inactive
same,Potency,[18],inactive
same,Potency,[19],inactive
same,Potency,[20],inactive
O=C(O)Cc1ccc(-c2ccccc2)cc1,"activity, negative = inhibition","[1]; at 12.8 µM (top of the series), parasite line A",2.72%
same,"activity, negative = inhibition","[1]; at 12.8 µM (top of the series), parasite line B",-2.57%
same,Potency,[2],inactive
same,Potency,[3],inactive
same,Potency,[4],inactive
same,Potency,[5],inactive
same,Potency,[6],inactive
same,Potency,[7],inactive
same,Potency,[8],inactive
same,Potency,[9],inactive
same,Potency,[10],inactive
same,Potency,[11],inactive
same,Potency,[12],inactive
same,Potency,[13],inactive
same,Potency,[14],inactive
same,Potency,[15],inactive
same,Potency,[16],inactive
same,Potency,[17],inactive
same,Potency,[18],inactive
same,Potency,[19],inactive
same,Potency,[20],inactive
C=CC(N)CCC(=O)O (stereo unspecified),"activity, negative = inhibition",[1]; [21],0.626%
same,"activity, negative = inhibition",[1]; [22],10.5%
same,Potency,[2],inactive
same,Potency,[3],inactive
same,Potency,[4],inactive
same,Potency,[5],inactive
same,Potency,[6],inactive
same,Potency,[7],inactive
same,Potency,[8],inactive
same,Potency,[9],inactive
same,Potency,[10],inactive
same,Potency,[11],inactive
same,Potency,[12],inactive
same,Potency,[13],inactive
same,Potency,[15],inactive
same,Potency,[16],inactive
same,Potency,[17],inactive
same,Potency,[18],inactive
same,Potency,[19],inactive
same,Potency,[20],inactive
C#C[C@]1(O)CC[C@H]2[C@@H]3CCc4cc(O)ccc4[C@H]3CC[C@@]21C,"activity, negative = inhibition",[1]; [21],17.5%
same,"activity, negative = inhibition",[1]; [22],5.92%
same,Potency,[2],inactive
same,Potency,[3],inactive
same,Potency,[4],inactive
same,Potency,[5],inactive
same,Potency,[6],inactive
same,Potency,[7],inactive
same,Potency,[8],inactive
same,Potency,[9],inactive
same,Potency,[10],inactive
same,Potency,[11],inactive
same,Potency,[12],inactive
same,Potency,[13],inactive
same,Potency,[14],inactive
same,Potency,[15],inactive
same,Potency,[16],inactive
same,Potency,[17],inactive
same,Potency,[18],inactive
same,Potency,[19],inactive
same,Potency,[20],inactive
O=C1CC[C@@H](C(=O)N2CSC[C@H]2C(=O)O)N1 ([pGlu]-[Thz]-OH),"activity, negative = inhibition",[1]; [21],14.8%
same,"activity, negative = inhibition",[1]; [22],2.84%
same,Potency,[2],inactive
same,Potency,[3],inactive
same,Potency,[4],inactive
same,Potency,[5],inactive
same,Potency,[6],inactive
same,Potency,[7],inactive
same,Potency,[8],inactive
same,Potency,[9],inactive
same,Potency,[10],inactive
same,Potency,[11],inactive
same,Potency,[12],inactive
same,Potency,[13],inactive
same,Potency,[14],inactive
same,Potency,[15],inactive
same,Potency,[16],inactive
same,Potency,[17],inactive
same,Potency,[18],inactive
same,Potency,[19],inactive
same,Potency,[20],inactive
